Our source for the growth values is PubChem BioAssay (NCI).

Compounds without any hit were thinned out: in the full panel of roughly 83,000, 20% have a hit.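 How to read the values: 0–100, growth inhibition (40 = 60% inhibited); 0, no net growth; -100 to 0, cell death (-40 = 40% of starting cells died; -100 = all dead).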 Values without a mark were called inactive. Activity calls are given as the source filed them. Rule for the calls: active = growth percent below 10; inactive = the rest.

Assay in all cases: NCI-60 one-dose screen, 48 h (100 = growth as untreated, 0 = no growth, -100 = all killed)
Details in all cases: 10 µM unless noted

Assay [1] has as its system DU-145 prostate.
Assay [2] concerns K-562 leukemia.
In assay [3] the test system is MALME-3M melanoma.
Assay [4] deals with MDA-MB-231 breast.
Assay [5] deals with RXF 393 renal.
For assay [6], the system named is SF-268 CNS.
In assay [7] the test system is SF-295 CNS.
Assay [8] concerns SF-539 CNS.
Assay [9] deals with UACC-257 melanoma.
The test system of assay [10] is M14 melanoma.
Assay [11] concerns HCT-15 colon.
Assay [12] relates to HT29 colon.
The subject of assay [13] is SNB-75 CNS.
Assay [14] relates to SNB-19 CNS.
In assay [15] the test system is U251 CNS.
Assay [16] has as its system PC-3 prostate.
The test system of assay [17] is SK-MEL-5 melanoma.
Assay [18] relates to UACC-62 melanoma.
For assay [19], the system named is LOX IMVI melanoma.
For assay [20], the system named is SK-MEL-28 melanoma.

For `COc1cc(C2CC(c3ccc(Nc4nc(Nc5ccc(Cl)cc5)nc(Nc5ccc(Cl)cc5)n4)cc3)=NN2C(C)=O)cc(OC)c1OC` (stereo not given), the growth in [1] is 115%; in [2] it was 73.5%; in [3] it was 99.2%; in assay [4], 102%; in [5] it was 92.4%; in assay [6] it was 106%. Also, the growth in assay [7] is 102%; in [8], 98.7%; in assay [9], 103%; in assay [10], 102%; in assay [11], 88.9%; in assay [12] it was 97.2%. The growth is 106% in [13]; 102% in [14]; 93.6% in assay [15]; 89.9% in [16]; 81.3% in assay [17]; 90.1% in assay [18]. Also, the growth in [19] is 105%; in assay [20], 119%.
`Fc1cc2c(cc1Cl)N(c1ncnc3ccc(-c4ccc5n[nH]nc5c4)cc13)CC2`: the growth in assay [1] is 67.1%; in assay [2] it was 88.2%; in assay [3], 88.8%; in assay [4], 72.8%; in [5] it was 78.7%; in assay [6] it was 69.5%. Also, the growth in [7] was 91.7%; in assay [8], 78.9%; in assay [9], 96%; in assay [10], 94.8%; in assay [11], 95.7%; in assay [12] it was 95%. The growth in [13] was 22.1%; in [14], 80%; in assay [15], 86.9%; in assay [16], 71.1%; in assay [17], 91.2%; in assay [18] it was 78.7%. Moreover, the growth was 86% in assay [19] and 86.9% in assay [20].
As to `N=C(N)c1ccc(-c2ccc(-c3ccc(Cl)c(Cl)c3)s2)nc1`, the growth was -76.5% (active) in [1]; -23.4% (active) in [2]; 60.5% in assay [3]; -27.1% (active) in assay [4]; 79.5% in assay [5]; 46.8% in assay [6]. The growth in assay [7] was 0.36% (active); in [8] it was 23.1%; in assay [9], 87.9%; in assay [10], 36.1%; in assay [11], -71.9% (active); in assay [12], 5.19% (active). Also, the growth is 84.8% in [13]; 11.7% in [14]; -55.7% (active) in assay [15]; -16.9% (active) in [16]; 91.3% in assay [17]; 81% in assay [18]. For the same molecule, the growth in assay [19] is -88.6% (active); in assay [20], 107%.
For the molecule `O=C1C(Cl)=C(NCCCCCCNC2=C(Cl)C(=O)c3ccccc3C2=O)C(=O)c2ccccc21`, the growth in [1] was 104%; in [2], 69.7%; in assay [3], 88.8%; in assay [4], 78.2%; in [5], 123%; in assay [6], 98.2%. Moreover, the growth in assay [7] was 114%; in assay [8], 115%; in [9], 75%; in [10], 87.9%; in [11], 63.3%; in assay [12], 98.7%. The growth in assay [13] was 117%; in assay [14], 96.3%; in assay [15], 89.9%; in [16], 82.2%; in [17], 53.2%; in [18], 83.5%. Also, the growth in [19] was 36.3%; in assay [20], 111%.
Consider `COc1ccc(Nc2nnc(-c3ccc(OC)c(OC)c3)o2)cc1`, for which the growth was 90.9% in [1]; 80.2% in assay [2]; 106% in [3]; 55.7% in [4]; 102% in [5]; 80.8% in [6]. The growth in assay [7] was 101%; in [8], 92.1%; in [9], 102%; in assay [10], 100%; in [11] it was 80.3%; in [12], 90.9%. Moreover, the growth in assay [13] is 97.5%; in [14], 97.5%; in [15], 93%; in assay [16] it was 70.7%; in assay [17], 89%; in assay [18], 90.2%. Besides, the growth in assay [19] is 59.2%; in assay [20], 106%.
For `COc1cc(-c2nccc3[nH]c(-c4ccc5cc[nH]c5c4)nc23)cc(OC)c1OC`, the growth in assay [1] is 18.2%; in assay [2], -14.4% (active); in assay [3] it was 21.7%; in assay [4], -20.3% (active); in assay [5], 18%; in [6] it was 19.3%. The growth in [7] is -59.4% (active); in assay [8], -19.5% (active); in [9] it was 29.6%; in [10], 4.35% (active); in assay [11], -7.01% (active); in assay [12] it was -37.8% (active). The growth in assay [13] is 18.9%; in assay [14], 34.8%; in [15], -16.3% (active); in assay [16] it was -0.946% (active); in assay [17], -38.4% (active); in [18] it was 27.4%. For the same molecule, the growth in [19] is -67.5% (active); in assay [20], 42.1%.
Consider `O=C(CN1C(=O)S/C(=C\c2ccccc2)C1=O)Nc1ncc(Cc2ccccc2Cl)s1`, for which the growth was 87% in assay [1]; 97.3% in [2]; 104% in assay [3]; 101% in [4]; 125% in assay [5]; 87.9% in assay [6]. The growth was 100% in [7]; 94.8% in assay [8]; 96.9% in assay [9]; 102% in assay [10]; 92.3% in assay [11]; 109% in [12]. Also, the growth was 81.9% in assay [13]; 101% in assay [14]; 95% in [15]; 79% in assay [16]; 98.2% in assay [17]; 85.6% in assay [18]. The growth is 87.9% in assay [19] and 119% in assay [20].
In the case of `Cc1cccc(/C=C/c2c(C(=O)/C=C/c3ccccc3)c(C)nc3ccccc23)c1`, the growth was -62% (active) in assay [1]; 3.77% (active) in assay [2]; -79.3% (active) in assay [3]; -14.1% (active) in [4]; -83% (active) in assay [5]; 37.7% in assay [6]. In addition, the growth in assay [7] is -18.8% (active); in [8], -84.9% (active); in assay [9], -31.1% (active); in assay [10] it was -12.8% (active); in assay [11], -58.8% (active); in [12] it was -24.2% (active). Further, the growth in [13] was -9.89% (active); in assay [14], -80.5% (active); in [15] it was -94.1% (active); in assay [16] it was 8.27% (active); in [17], -58.1% (active); in [18], -67.3% (active). The growth in assay [19] is -86.1% (active); in [20], -61.8% (active).
